Bioassay records: PubChem, Broad Institute
An excerpt weighted towards active compounds, which were near 4% of everything screened.
ERAP1 inh: blocks human ERAP1 aminopeptidase activity; Q9NZ08; AID 652197; recombinant ERAP1, Leu-AMC fluorescence, 60 min; inhibition, % at 10.7 µM; actives 0.15% (n = 340,000);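 active means mean replicate inhibition of at least 30%, or all replicates individually reaching that 30% level; inactive means mean below 30% and not every replicate reaching it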;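 further: 0% = neutral control wells and 100% = L-leucinethiol positive control wells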
FGF22 binding: binders of recombinant human FGF22 by thermal shift; Q9HCT0; SYPRO orange fluorescence; percent of sucrose octasulfate shift, DMSO zero; activity (Tm shift, normalised), % at 9.99 µM; actives 1.5% (n = 340,000);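 active means mean Tm shift, scaled 0 neutral to 100 positive control, at about 1.3% or above, every replicate too, limit read from the data; inconclusive means no clear call, values can overlap the other calls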
Target sequence (Q9HCT0 whole entry, looked up): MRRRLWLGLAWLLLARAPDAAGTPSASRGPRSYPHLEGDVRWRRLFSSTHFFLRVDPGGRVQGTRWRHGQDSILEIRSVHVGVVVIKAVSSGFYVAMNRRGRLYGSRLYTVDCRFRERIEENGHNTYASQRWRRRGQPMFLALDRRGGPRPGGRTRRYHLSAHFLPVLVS
MLL AF4-AF9 inh: MLL-AF4/AF9 protein interaction inhibition. P42568. AlphaScreen, biotin-AF4 peptide binding to FLAG-AF9. inhibition, % at 10 µM. actives 0.47% (n = 350,000);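 active means every replicate reaching a set inhibition limit, whatever the replicate mean, cut at about 25% in these data; inconclusive means mean inhibition reaches that limit but some replicates miss it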;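 further: 0% = plate neutral control median and 100% = total signal loss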
DENV2 CPE rescue: DENV2-induced cell death inhibition; CPE inhibition, % at 9.99 µM; AID 651640; actives 1.7% (n = 350,000); DENV2-infected cells, cytopathic effect rescue, plate reader; in the data active means CPE inhibition above about 20%, passing the limit was not always enough; inconclusive means no clear call, values can overlap the other calls; tested in BHK-21 cells;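 further: 0% = median of neutral control wells and 100% = median of positive control wells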
RAD52 anneal inh: RAD52 (human) annealing inhibition; actives 0.46% (n = 360,000); recombinant RAD52 DNA annealing, FRET fluorescence; inhibition, % at 18.7 µM; AID 651710;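 active means every replicate showing at least 50% inhibition; inconclusive means mean inhibition at least 50% but not in every replicate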
Target sequence (P43351 whole entry, looked up): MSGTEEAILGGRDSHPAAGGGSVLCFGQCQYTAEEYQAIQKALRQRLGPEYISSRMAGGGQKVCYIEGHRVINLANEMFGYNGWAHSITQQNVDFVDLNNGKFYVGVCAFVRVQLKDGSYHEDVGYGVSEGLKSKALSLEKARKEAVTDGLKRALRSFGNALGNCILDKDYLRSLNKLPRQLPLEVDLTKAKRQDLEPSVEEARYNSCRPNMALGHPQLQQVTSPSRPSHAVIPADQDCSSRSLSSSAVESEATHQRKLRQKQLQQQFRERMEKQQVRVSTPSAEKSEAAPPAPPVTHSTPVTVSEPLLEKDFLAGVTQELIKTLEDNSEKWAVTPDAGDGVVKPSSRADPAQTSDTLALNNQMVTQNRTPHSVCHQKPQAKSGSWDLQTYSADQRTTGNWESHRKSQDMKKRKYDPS
AlphaScreen intf: AlphaScreen signal interference counter-screen hit. shares compounds with MLL AF4-AF9 inh. signal luminescence. AC50, µM (series often up to 12 µM), without a hit: top-dose activity change, negative = inhibition. actives 45% (n = 530). AID 720494; cut-off not given, nearly all actives have AC50 up to about 14 µM
Numbers without * were called inactive; i = inactive; ? = inconclusive; . = no result shown.

SMILES	ERAP1 inh	FGF22 binding	MLL AF4-AF9 inh	DENV2 CPE rescue	RAD52 anneal inh	AlphaScreen intf
Cc1ccc(NC(=O)CSc2nc(N)cc(=O)[nH]2)cc1S(=O)(=O)N1CCOCC1	.	0	3	-1	-16	.
CCN(CC)c1ccc(/C=C/c2ccc3ccc(OC)cc3[n+]2CC)cc1	2	0	59*	-6	-34	5.2µM*
COc1ccc(C#Cc2ccc3c(c2)[C@H]2[C@H](CCN2C(=O)c2ccncc2)[C@@H](CO)N3)cc1	0	.	34*	-2	51*	13µM*
COc1cccc(-c2ccc3c(c2)[C@H]2[C@H](CCN2C(=O)C2CCCCC2)[C@@H](CO)N3)c1	-3	.	40*	?	-1	-29%
O=C(NN1C(=O)/C(=C/c2ccc(O)c(O)c2)SC1=S)c1ccccc1	6	.	?	10	i	-24%
C[C@@H]1CCCCO[C@@H](CN(C)C(=O)Nc2ccccc2)[C@H](C)CN([C@H](C)CO)C(=O)c2cc(NS(C)(=O)=O)ccc2O1	1	0	-1	?	3	.
O=C1c2ccccc2NC(c2cccc([N+](=O)[O-])c2)N1O (stereo not drawn)	-4	0	28*	-2	-20	11µM*
COc1ccccc1-c1cn(CC[C@H]2CC[C@H](NC(=O)C3CCCC3)[C@H](CO)O2)nn1	2	.	-5	2	-7	.
Cc1noc(C)c1NC(=O)N(C)C[C@H]1Oc2c(NC(=O)c3ccc(-c4nccs4)cc3)cccc2C(=O)N([C@H](C)CO)C[C@H]1C	-1	0	-2	9	-2	.
CC(C)CCN1C(Nc2ccccc2)=NC[C@@H]1CC(C)C	0	0	3	-2	-15	.
CCN1CCCc2cc(CN(CCN3CCOCC3)C(=S)Nc3cccc(C)c3)ccc21	2	0	37*	5	-11	-22%
O=C(C[C@@H]1CC[C@H]2[C@@H](COC[C@@H](O)CN2Cc2ccc(Oc3ccccc3)cc2)O1)Nc1nccs1	2	0	5	-4	-7	.
O=C(C[C@H]1CC[C@@H]2[C@H](COC[C@@H](O)CN2S(=O)(=O)c2ccc(F)cc2)O1)NCC1CCCCC1	-3	0	34*	9	89*	-19%
CC(C)(c1ccccc1)c1ccc(OCC(O)CNC2CCN(Cc3ccccc3)CC2)cc1 (stereo not drawn)	6	0	31*	-8	41	-29%
Cn1c(C2=C(O)CN(c3ccc4c(c3)OCCO4)C2=N)nc2ccccc21	-4	.	-18	.	-2	.
COc1ccc(S(=O)(=O)N(C)C[C@@H]2Oc3ccc(NC(=O)C4CCCCC4)cc3C(=O)N([C@@H](C)CO)C[C@@H]2C)cc1	-2	0	1	-5	-2	.
CCOc1ccc(CN2CCN(CCCn3cccn3)CC2CCO)cc1 (stereo not drawn)	.	0	5	-2	-8	.
COc1cccc(CN2CCNC(=O)C2CC(=O)O)c1OC (stereo not drawn)	7	0	-4	12	-7	.
COc1ccc2c3c([nH]c2c1)[C@H](CO)N(C)CC31CCN(C(=O)c2cccnc2)CC1	.	.	-2	?	.	.
Cc1ccn2c(Nc3ccc4c(c3)OCO4)c(-c3ccccn3)nc2c1	-3	0	32*	-9	-95	9.3µM*
C[C@H](CO)N1C[C@H](C)[C@@H](CN(C)C(=O)Cc2ccccc2)OCCCC[C@H](C)Oc2ccc(NC(=O)C3CCCCC3)cc2C1=O	.	0	.	?	.	.
c1ccc(N=Nc2ccc3cccccc2-3)cc1	0	0	77*	-6	-15	1µM*
CN(C)c1ccc(CNCCC(Cc2ccccc2)c2ccco2)cc1 (stereo not drawn)	.	0	49*	4	-16	10µM*
CO[C@@H]1CN(C)C(=O)c2cc(NC(C)=O)ccc2OC[C@H](C)N(Cc2nccs2)C[C@H]1C	.	0	.	-4	-10	.
CCN(CC)CCSc1nc2ccccc2c(=S)n1-c1ccccc1	29	43	34*	-5	3	-28%
SMILES	ERAP1 inh	FGF22 binding	MLL AF4-AF9 inh	DENV2 CPE rescue	RAD52 anneal inh	AlphaScreen intf
CC(C)(C)OC(=O)N1CCCN(C(c2ccnc3ccccc23)c2nnnn2-c2ccc3c(c2)OCCO3)CC1 (stereo not drawn)	3	0	36*	?	-13	-22%
CC(C)NC(=O)NCC[C@H]1CC[C@@H](NC(=O)CCN2CCCCC2)[C@H](CO)O1	-2	0	3	-3	-10	.
Fc1ccc([C@@H]2CCNC[C@H]2COc2ccc3c(c2)OCO3)cc1	-3	0	34*	3	14	-28%
CC[n+]1c(/C=C/c2ccc(N(C)C)cc2)ccc2ccccc21	7	0	50*	3	20	5.8µM*
CC(=O)c1cccc2c(O)c(C3=Nc4ccccc4C3=O)[nH]c12	.	.	40*	.	.	3.5µM*
COC(=O)C1=C(C)NC(C)=C(C(=O)OCC(C)C)C1c1ccccc1[N+](=O)[O-] (stereo not drawn)	-2	0	38*	-2	-17	11µM*
COc1cccc(NC(=O)N[C@@H]2C=C[C@@H](CC(=O)N3CCN(C)CC3)O[C@@H]2CO)c1	-3	.	-5	-3	6	.
NC(N)=NCCCS(=O)(=O)Nc1ccc(Nc2c3ccccc3nc3cc([N+](=O)[O-])ccc23)cc1	14	-1	78*	19	5	5.6µM*
COCCCN=C1NN=C(c2cc(C)n(-c3ccccc3)c2C)CS1	-2	0	0	-4	-14	.
Cn1ccc2c(N3CCCCCC3)cc3c(c21)C1CCC3C1 (stereo not drawn)	0	0	31*	3	20	-38%
CC1=NN(c2ccccc2)C(=O)/C1=C/C=C/c1ccc(N(C)C)cc1	10	0	67*	19	3	-41%
O=C(NC1CCCCC1)C(c1cccnc1)N(C(=O)CCl)c1cccc(Cl)c1 (stereo not drawn)	7	0	39*	.	46	-21%
COC(=O)C[C@@H]1C[C@@H]2c3cc(NC(=O)Nc4ccc(OC)cc4)ccc3O[C@@H]2[C@@H](CO)O1	-1	.	-2	-7	-5	.
CC(=O)c1cc(C)c(OCc2cn(CC(=O)c3ccc(O)cc3)nn2)c(C)c1	1	0	-2	17	-6	.
CC(=O)c1cccc(-c2cnc3c(NC=O)cc(-c4ccc(C(=O)N5CCOCC5)cc4)cn23)c1	-7	0	-2	-10	-34	.
CCOC(=O)C1=C(C)NC(C)=C(C(=O)OCC)C1c1cccc([N+](=O)[O-])c1	-2	0	0	?	-14	.
CN(C)c1ccc(C(CNC(=O)c2ccccc2)c2c[nH]c3ccccc23)cc1 (stereo not drawn)	-2	0	29*	-3	2	-27%
C[C@@H]1CN([C@@H](C)CO)C(=O)Cc2cc(NC(=O)c3ccncc3)ccc2O[C@@H]1CN(C)C(=O)NC1CCCCC1	-1	1	3	-4	-6	.
